Assay outcomes as filed in PubChem BioAssay.
Shown are actives, neighbours in structure and some others; about 2% of the full set was active somewhere.
MBD2 DNA inh – MBD2-methylated oligo binding inhibition; Q9UBB5; TR-FRET, MBD2 binding to methylated oligonucleotide; inhibition, % at 4.4 µM; 370,000 compounds, 0.31% hits; in the data active = inhibition above about 13%
Target sequence (Q9UBB5 whole entry, looked up): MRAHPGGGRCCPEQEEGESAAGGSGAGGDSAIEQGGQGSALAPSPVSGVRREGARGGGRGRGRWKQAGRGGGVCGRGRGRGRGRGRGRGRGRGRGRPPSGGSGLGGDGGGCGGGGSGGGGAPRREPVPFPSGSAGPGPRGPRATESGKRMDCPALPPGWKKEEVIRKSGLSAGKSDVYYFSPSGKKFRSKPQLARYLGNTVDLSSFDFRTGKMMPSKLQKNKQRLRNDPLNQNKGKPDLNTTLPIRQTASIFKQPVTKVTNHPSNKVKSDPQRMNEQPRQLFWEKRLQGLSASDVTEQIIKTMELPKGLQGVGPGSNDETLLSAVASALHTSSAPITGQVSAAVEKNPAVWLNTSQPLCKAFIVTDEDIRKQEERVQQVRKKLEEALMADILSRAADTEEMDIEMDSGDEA
UHRF1 binding – UHRF1 methyl-DNA binding inhibition. Q96T88. UHRF1 binding to methylated oligo, TR-FRET. inhibition, % at 4.4 µM. 370,000 compounds, 0.75% hits; in the data active = inhibition above about 21%;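 also: UHRF1 SRA domain binding a hemimethylated CpG hairpin DNA probe; 0% = median of test compound wells and 100% = reference inhibitor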
LEDGF integ inh – blocks HIV-1 LEDGF/p75-dependent DNA integration; TR-FRET IN-LEDGF/p75 DNA integration, Eu/Cy5; inhibition, % at 3.7 µM; 370,000 compounds, 0.64% hits;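 active = inhibition above the screen-wide mean plus 3 SD, cut at about 13% in these data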;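 also: signal is the Cy5 over europium emission ratio at 671 and 618 nm; 0% = plate median of compound wells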
Rin1-Abl PPI inh – blocks binding of human Rin1 to Abl; P00519+Q13671; TR-FRET Rin1/Abl binding, biochemical; inhibition, % at 7.35 µM; 360,000 compounds, 0.4% hits; in the data active = inhibition above about 5%, passing the limit was not always enough
TCR CD3 inh – inhibitors of human TCR-CD3 interaction | TAMRA-labeled TCR probe fluorescence, biochemical | inhibition, % at 9.4 µM | 360,000 compounds, 0.37% hits | AID 651800; in the data active = inhibition above about 19%;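 also: recombinant mutant TCR 2C K166C tagged with TAMRA read by polarization; 0% = receptor in buffer alone and 100% = receptor with positive control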
IN multimer up – HIV-1 integrase multimerization activation, counter-screen. shares compounds with LEDGF integ inh. TR-FRET HIV-1 integrase multimerization, biochemical. activation, % at 7.7 µM. 2,000 compounds, 17% hits. AID 1053131; in the data active = activation above about 8.9%
TRFRET interf – TR-FRET optical interference, LEDGF/p75 integration counter-screen | shares compounds with LEDGF integ inh | TR-FRET optical interference counterscreen, HIV-1 IN multimerization | inhibition, % at 7.7 µM | 2,000 tested, under 10 active;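 active = inhibition above the mean over all tested compounds plus 3 SD, which no compound reached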;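 also: 0% = integrase with antibodies and DMSO and 100% = antibodies without integrase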
IN-LEDGF confirm – confirmation of HIV-1 LEDGF/p75-dependent integration inhibitors; inhibition, % at 3.7 µM; 2,000 compounds, 36% hits; TR-FRET LEDGF/p75-dependent HIV-1 integration, biochemical; AID 1053136; shares compounds with LEDGF integ inh; in the data active = inhibition above about 14%
* = called active by the depositor; x = not tested or not shown.

SMILES	MBD2 DNA inh	UHRF1 binding	LEDGF integ inh	Rin1-Abl PPI inh	TCR CD3 inh	IN multimer up	TRFRET interf	IN-LEDGF confirm
CC(C)(C)n1nnnc1C(C1CC1)N1CCC(n2c(=O)[nH]c3ccccc32)CC1 (centres undefined)	-1	2	1	16	-6	x	x	x
CC(C)(C)C(=O)N1Cc2cc(-c3ccccc3)ccc2-n2nncc2C1	-5	1	15*	1	-4	-1	7	1
Cc1cccc(N2C(=O)NC(=O)/C(=C\c3cccn3-c3ccc(Cl)cc3)C2=O)c1	0	-4	1	2	-7	x	x	x
CCOC(=O)Cn1cc(C=C2C(=O)N(C)C(=O)N(C)C2=O)c2ccccc21	-2	-2	3	0	5	x	x	x
CCOC(=O)c1cnc(SCc2ccc(Cl)c(Cl)c2)nc1N1CC1	3	-2	0	2	0	x	x	x
COc1ccc(CCNCc2ccncc2)cc1	-4	-1	14*	-1	8	-3	9	2
COC1C(O)C(C)OC(OC2CCC3(C)C(CCC4C3C(O)CC3(C)C(C5=CC(=O)OC5)CCC43O)C2)C1O (centres undefined)	-2	5	-2	0	-5	x	x	x
O=C(Cn1cnc2sc3c(c2c1=O)CCCC3)NCCCC(=O)N1CCC2(CC1)OCCO2	0	0	-3	-1	-3	x	x	x
Cc1cc(/C=C2/C(=O)NC(=O)N(c3ccccc3)C2=O)c(C)n1-c1ccc(F)cc1	0	-3	1	0	3	x	x	x
O=c1[nH]c(=O)n(Cc2ccco2)c(O)c1C=NC1CCN(Cc2ccccc2)CC1	0	0	-6	-1	-3	x	x	x
Fc1cccc(-c2ccc3c(c2)CN(c2cccc(Cl)c2)Cc2cnnn2-3)c1	7	7	34*	2	-9	3	-13	20*
COc1cc(C2c3cc(O)c(OC)cc3CC3C(=O)OCC32)ccc1O (centres undefined)	1	0	14*	2	-1	-1	6	-5
Cc1ccc(OCCn2cccc2/C=C2/C(=O)NC(=O)N(Cc3ccco3)C2=O)cc1	12	64*	58*	-4	2	-2	11	37*
CCN(CC)c1ccc(N=Cc2c(O)n(Cc3ccco3)c(=O)[nH]c2=O)cc1	2	6	57*	2	10	3	-17	2
O=C(c1cc(-c2ccc(Cl)cc2)n(-c2ccc(Cl)cc2Cl)n1)N1CCOCC1	3	3	26*	-2	-3	0	-2	-8
CCc1ccc(N2C(=O)NC(=O)/C(=C\c3cccn3CCOc3ccc(C(C)C)cc3)C2=O)cc1	4	-3	-1	-2	0	x	x	x
Cc1cc(/C=C2\C(=O)NC(=O)N(Cc3ccco3)C2=O)c(C)n1-c1ccc(C(=O)O)cc1	7	52*	48*	1	0	3	-11	10
CCOC(=O)C1CCN(/C=C2/C(=O)NC(=O)N(Cc3ccco3)C2=O)CC1	-1	10	14*	-4	3	4	-13	3
CN(C)c1ccc(/C=C/C=C2/C(=O)NC(=O)N(c3ccccc3)C2=O)cc1	-10	-2	2	-9	-128	x	x	x
Cc1ccccc1-n1c(C)cc(/C=C2/C(=O)NC(=O)N(Cc3ccco3)C2=O)c1C	7	11	49*	0	4	-1	2	0
Cc1cccc(N2C(=O)NC(=O)/C(=C\C=C\c3ccco3)C2=O)c1	5	11	31*	-2	-17	0	-2	28*
N#Cc1c(/N=C/c2c(O)n(Cc3ccco3)c(=O)[nH]c2=O)sc2c1CCCC2	5	46*	34*	3	8	2	-11	10
COc1ccc(-c2ccc3c(c2)CN(C(=O)C(C)(C)C)Cc2cnnn2-3)cc1	1	-1	6	2	3	x	x	x
CCN(CC)c1ccc(N=Cc2c(O)n(-c3cc(OC)ccc3OC)c(=O)[nH]c2=O)cc1	0	-3	16*	3	9	3	-12	3
COc1ccc(C(CC(C)=O)c2c(O)c3ccccc3oc2=O)cc1OC (centres undefined)	5	7	-3	2	-2	x	x	x
SMILES	MBD2 DNA inh	UHRF1 binding	LEDGF integ inh	Rin1-Abl PPI inh	TCR CD3 inh	IN multimer up	TRFRET interf	IN-LEDGF confirm
CC(C)C[C@H]1N=C(c2ccccc2)c2ccccc2N(CC(=O)NC(C)(C)C)C1=O	3	-4	-4	x	x	x	x	x
Fc1ccc(N2Cc3ccccc3-n3nncc3C2)cc1	2	1	21*	3	2	0	0	19*
Cc1cc(/C=C2\C(=O)NC(=O)N(Cc3ccco3)C2=O)c(C)n1-c1ccc(O)cc1	12	36*	53*	5	8	4	-13	21*
CCN(CC)C(=O)Cn1cc(/C=C2\C(=O)NC(=O)N(c3ccccc3F)C2=O)c2ccccc21	2	0	18*	-2	0	2	-6	5
O=C1C(Br)C2CCC1C2C(=O)O (centres undefined)	1	-1	-4	0	7	x	x	x
Cc1nn(CCC#N)c2c1P(=S)(N1CCCC1)OC(c1ccc(F)cc1)=N2 (centres undefined)	-6	1	2	1	7	x	x	x
O=C1NCN(c2ccccc2)C12CCN(C(c1nnnn1Cc1ccccc1)C1CC1)CC2 (centres undefined)	-3	-2	4	4	2	x	x	x
CCOC(=O)C(=O)NC1CCSC1=O (centres undefined)	-3	-2	-1	-1	5	x	x	x
Cc1ccc(N2C(=O)NC(=O)/C(=C\C=C\c3ccco3)C2=O)cc1C	5	12	29*	-2	-19	1	-4	34*
O=C1NCN(c2ccccc2)C12CCN(C(CCc1ccccc1)c1nnnn1-c1ccc3c(c1)OCCO3)CC2 (centres undefined)	2	-3	1	6	-1	x	x	x
O=c1[nH]c2ccccc2n1C1CCN(C(CCc2ccccc2)c2nnnn2Cc2ccccc2)CC1 (centres undefined)	1	1	-1	1	-9	x	x	x
CN1C(=O)C(=Cc2cn(CC#N)c3ccccc23)C(=O)N(C)C1=O	-1	2	16*	4	-5	0	-1	-5
Cc1ccc(N2C(=O)NC(=O)/C(=C\C=C\c3ccco3)C2=O)cc1	2	8	41*	4	-4	0	1	33*
O=c1[nH]c(=O)n(Cc2ccco2)c(O)c1/C=N/N1CCCCCC1	-4	-1	1	4	-3	x	x	x
O=C1NC(=O)N(c2ccccc2)C(=O)/C1=C/C=C/c1ccco1	7	6	28*	3	-3	0	-2	19*
